Here are results for 17 compounds from PubChem BioAssay (NCI).

What all share (assay): NCI-60 one-dose screen, 48 h (100 = growth as untreated, 0 = no growth, -100 = all killed)
Assay [1] concerns HCT-15 colon. The conditions noted are these: 10 µM.
Assay [2] has as its system SNB-75 CNS. The conditions noted are these: 10 µM.
Assay [3] has as its system SNB-19 CNS. The conditions noted are these: 10 µM.
Assay [4] deals with U251 CNS. Conditions: 10 µM.
The subject of assay [5] is SK-MEL-5 melanoma. The conditions noted are these: 10 µM.
Assay [6] has as its system UACC-62 melanoma. The conditions noted are these: 10 µM unless noted.
For assay [7], the system named is LOX IMVI melanoma. The conditions noted are these: 10 µM.
The test system of assay [8] is SK-MEL-28 melanoma. The conditions noted are these: 10 µM.
In assay [9] the test system is EKVX NSCLC. Conditions: 10 µM.
In assay [10] the test system is SN12C renal. The conditions noted are these: 10 µM.
The test system of assay [11] is UO-31 renal. Conditions: 10 µM.
For assay [12], the system named is TK-10 renal. Conditions: 10 µM unless noted.
Assay [13] concerns ACHN renal. The conditions noted are these: 10 µM.
Assay [14] has as its system CAKI-1 renal. Conditions: 10 µM.
The test system of assay [15] is A498 renal. The conditions noted are these: 10 µM.
For assay [16], the system named is CCRF-CEM leukemia. The conditions noted are these: 10 µM.
The test system of assay [17] is MOLT-4 leukemia. The conditions noted are these: 10 µM.
The test system of assay [18] is HT29 colon. Conditions: 10 µM.
The test system of assay [19] is PC-3 prostate. The conditions noted are these: 10 µM.
Assay [20] relates to SK-MEL-2 melanoma. Conditions: 10 µM.

The panel holds about 83,000 compounds, 20% with a hit somewhere; the sample as a whole holds those more often.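 Testing used 96-well plates and a 48-hour single-concentration exposure. Example: -40 means 40% of the starting cells died.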 Values without a mark were called inactive. Activity calls are given as the source filed them. How the source made its calls: active means growth percent below 10; inactive means the rest.

In the case of `O=[N+]([O-])c1ccc(Sc2ccncn2)c([N+](=O)[O-])c1`, the growth in assay [1] was 85.3%; in [2] it was 81.8%; in assay [3], 106%; in assay [4] it was 106%; in [5] it was 93.1%; in assay [6] it was 74.1%. The growth in assay [7] is 4.84% (active); in assay [8], 96.1%; in assay [9], 105%; in assay [10] it was 51.3%; in assay [11], 51.1%; in assay [12], 34.3%. For the same compound, the growth was 37.2% in [13]; 39.7% in [14]; 127% in assay [15]; 41.2% in [16]; 66.1% in assay [17].
As for `CCCCOC(OCCCC)c1ccccc1`, the growth in [18] is 102%; in assay [2], 88.9%; in [3], 95.4%; in assay [4], 109%; in assay [19], 98.7%; in assay [5], 103%. Further, the growth in [6] was 97.2%; in assay [7] it was 92.7%; in assay [8], 107%; in [20], 108%; in [9], 110%; in assay [10], 101%. Also, the growth in assay [11] is 98.4%; in [12], 107%; in assay [13], 109%; in assay [14], 96.3%; in [15] it was 84.7%; in [16] it was 105%. In assay [17], the growth was 106%.
In the case of `NC(=S)NN=C1CCCC1`, the growth was 77.9% in [1]; 99.3% in assay [2]; 105% in [3]; 73.2% in assay [4]; 89.9% in assay [19]; 97.8% in assay [5]. Also, the growth in assay [6] is 103%; in assay [7], 88.6%; in [8] it was 101%; in [20] it was 104%; in assay [9], 65.4%; in assay [10], 94.5%. For the same compound, the growth in assay [11] is 63.2%; in [12], 105%; in assay [13], 107%; in [14], 102%; in [15] it was 85.6%; in [16], 42.7%. Moreover, the growth in assay [17] is 66.1%.
For the compound `CCN(CC)c1ccc2nc3ccc(=[N+](CC)CC)cc-3oc2c1`, the growth was 35.5% in [1]; -1.56% (active) in [3]; -13.9% (active) in assay [4]; 4.1% (active) in assay [19]; -53.4% (active) in assay [5]; -39.1% (active) in [6]. In addition, the growth was 2.45% (active) in assay [8]; 8.19% (active) in [9]; 0.99% (active) in assay [10]; 56% in assay [11]; -26.1% (active) in assay [12]; 8.56% (active) in assay [13]. In addition, the growth in assay [14] is 34.9%; in [15] it was 74.4%; in [16], 11.2%; in [17], -21.4% (active).
For the compound `O=C(CN1CCNCC1)N1CCOCC1`, the growth is 104% in [1]; 86.9% in [2]; 102% in assay [3]; 106% in assay [4]; 100% in [19]; 110% in assay [5]. Moreover, the growth in assay [6] was 106%; in [7], 98.4%; in assay [8], 115%; in assay [9] it was 107%; in assay [10] it was 104%; in [11] it was 84.6%. The growth in assay [12] is 110%; in assay [13] it was 110%; in assay [14], 101%; in assay [15] it was 116%; in assay [16] it was 100%; in [17], 81.6%.
On to `CCCCCC(C)(CC(=O)O)CC(=O)O`, for which the growth in [18] was 105%; in assay [2] it was 97.4%; in assay [3], 116%; in [4], 102%; in assay [19], 99.6%; in [5] it was 101%. For the same compound, the growth is 119% in assay [6]; 112% in [7]; 108% in assay [8]; 110% in assay [10]; 97.6% in assay [11]; 111% in assay [12]. For the same compound, the growth was 103% in [13]; 116% in assay [14]; 113% in [15]; 107% in assay [16]; 103% in assay [17].
With `CCOC(=O)C(C#N)Cc1ccccc1` (stereo not given), the growth is 104% in [18]; 99.1% in assay [2]; 100% in assay [3]; 112% in assay [4]; 90.2% in assay [19]; 117% in assay [5]. The growth in [6] is 111%; in assay [7] it was 107%; in assay [8], 120%; in [20], 114%; in assay [9] it was 114%; in assay [10], 103%. Moreover, the growth in [11] was 94.5%; in assay [12] it was 106%; in assay [13], 110%; in [14], 98.7%; in assay [15], 114%; in [16], 102%. Also, the growth in assay [17] was 123%.
`O=c1c2ccccc2c(Br)c(Br)c2ccccc12`: the growth is 98% in assay [1]; 119% in assay [2]; 101% in assay [3]; 91% in [4]; 95.7% in assay [19]; 109% in assay [5]. In addition, the growth was 95.6% in [6]; 106% in assay [8]; 105% in assay [9]; 96.8% in assay [10]; -35.2% (active) in assay [11]; 23.6% in [12]. Further, the growth in assay [13] is 53.7%; in assay [14], 56.5%; in assay [15] it was 113%; in [16] it was 30.7%; in assay [17], 53.6%.
As for `CCOc1ccc2[nH]c(=S)sc2c1`, the growth in assay [1] was 108%; in [2], 92%; in assay [3], 103%; in [4], 106%; in assay [19] it was 101%; in [5], 101%. The growth was 104% in [6]; 98.6% in assay [7]; 109% in [8]; 96.2% in assay [9]; 102% in assay [10]; 88% in [11]. The growth in assay [12] was 103%; in [13], 111%; in [14] it was 100%; in assay [15], 94%; in assay [16], 98.3%; in assay [17], 86.7%.
Regarding `CNc1nc(NC)c2cn[nH]c2n1`, the growth was 101% in assay [1]; 106% in assay [3]; 91.9% in assay [19]; 97.8% in [5]; 102% in assay [6]; 98.3% in [7]. Moreover, the growth in assay [8] was 115%; in assay [9], 99.2%; in [10], 100%; in assay [11], 78.6%; in assay [13], 108%; in assay [14], 88.6%. For the same compound, the growth in assay [15] was 112%; in assay [16] it was 5.44% (active); in assay [17], 101%.
As for `C/C(=C\c1cc(Cl)ccc1OCC(=O)O)[N+](=O)[O-]`, the growth in assay [1] was 101%; in assay [2], 112%; in [3], 117%; in [4] it was 102%; in [19], 96.2%; in [5] it was 111%. Also, the growth was 109% in assay [6]; 88.6% in assay [7]; 118% in assay [8]; 98.2% in assay [9]; 122% in assay [10]; 90.5% in [11]. The growth was 116% in assay [12]; 106% in assay [13]; 93.2% in [14]; 144% in assay [15]; 80.1% in [16]; 96.9% in assay [17].
Take `O=c1cc(-c2ccccc2)oc2c1ccc1ccccc12`: the growth was 97.7% in assay [1]; 71.4% in assay [2]; 75.5% in assay [3]; 83.8% in assay [4]; 84% in [19]; 79.6% in [5]. Besides, the growth in assay [6] is 85.6%; in assay [7] it was 89.3%; in assay [8] it was 99.3%; in assay [9], 80.1%; in assay [10], 84.2%; in assay [11], 58.9%. The growth was 108% in assay [12]; 77% in assay [13]; 90.8% in [14]; 73% in assay [15]; 89.4% in assay [16]; 75.6% in assay [17].
On to `O=c1cc2oc3cc(O)c(O)cc3c(-c3ccccc3O)c-2cc1O`, for which the growth was 91.7% in assay [1]; 62.9% in [2]; 72.5% in [3]; 58.4% in assay [4]; 73.9% in assay [19]; 74.2% in assay [5]. The growth in [6] is 80.5%; in assay [7] it was 64.8%; in assay [8], 81.6%; in assay [20], 110%; in assay [9] it was 84%; in [10] it was 66.4%. Also, the growth was 34.9% in assay [11]; 108% in assay [12]; 24% in assay [13]; 48% in [15]; 11% in assay [16]; 63.8% in assay [17].
With `O=C(CS)Nc1ccc2ccccc2c1`, the growth in [1] was 75.9%; in assay [2], 112%; in [3], 101%; in assay [4], 98%; in assay [19], 70%; in assay [5], 91.9%. Further, the growth in assay [6] was 94.1%; in assay [7], 86.7%; in assay [8] it was 102%; in assay [20] it was 116%; in assay [9], 119%; in assay [10], 101%. Besides, the growth is 88.7% in assay [11]; 128% in assay [12]; 93.6% in assay [13]; 98.8% in assay [15]; 81.1% in [16]; 84.5% in assay [17].
As for `O=S(=O)(O)CC(O)CN1CCN(CCO)CC1` (stereo not given), the growth in [1] is 102%; in assay [3], 115%; in [4], 106%; in [19], 81.1%; in assay [5], 107%; in [6] it was 117%. The growth in [7] is 96.8%; in assay [8], 117%; in assay [9], 119%; in assay [10], 110%; in assay [11] it was 91.6%; in [12] it was 116%. The growth in assay [13] is 111%; in assay [14] it was 106%; in assay [15], 106%; in assay [16] it was 103%; in assay [17] it was 90.3%.
Turning to `CC1(C)Nc2cccc3c(N=Nc4ccc(N=Nc5ccccc5)c5ccccc45)ccc(c23)N1`, the growth in assay [1] is 77.5%; in assay [2], 73%; in assay [3], 124%; in assay [4] it was 110%; in assay [19], 89.6%; in assay [5] it was 92.9%. Also, the growth in assay [6] is 79.2%; in [7], 77.6%; in assay [8], 116%; in [9] it was 78%; in assay [10], 94.6%; in [11] it was 54.2%. Also, the growth in assay [13] was 77.7%; in assay [14], 88.1%; in assay [15], 103%; in [16], 107%; in assay [17] it was 115%.
On to `CCN(CC)CCCC(C)Nc1ccnc(/C=C/c2ccc(Cl)cc2)c1` (stereo not given), for which the growth is -33.4% (active) in assay [1]; -49.3% (active) in assay [2]; 53.6% in [3]; -58.1% (active) in assay [4]; 45.5% in [19]; -96.7% (active) in assay [5]. Besides, the growth in [6] was -55.8% (active); in assay [7] it was -71.2% (active); in [8], -87.5% (active); in assay [20] it was -69.4% (active); in [9] it was 50.5%; in assay [10], 61.1%. For the same compound, the growth in assay [11] is -48.5% (active); in assay [12], -38.8% (active); in assay [13] it was 35.2%; in [14] it was 18.1%; in assay [15], 22.2%; in [16] it was 6.37% (active). Also, the growth in assay [17] is 13.3%.
